In PubChem BioAssay AID1347426 (Functional Genomics Laboratory (NCATS/FGL), 2020):
Out of some 31,000 sequences screened, about 1,400 (4.5%) were called active. Many of the other results were omitted from the sample, so actives are more common in it than they were. Values without a mark were called inactive.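 Rule for the calls: active = median seed-adjusted z-score above 1 or below -1; inactive = the rest.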

Assay: Novel Modifiers of Survival Motor Neuron (SMN) Protein: Gene Identification via Genome-wide siRNA Screen;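 note: luminescence tracks full-length SMN protein made from the SMN2 reporter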
Details: HEK293T SMN2-luciferase reporter, siRNA knockdown, 72 h; actives lie on both sides
Method in brief: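 Each of three siRNAs per gene is reverse-transfected (1 pmol) into reporter HEK293T cells whose luciferase output tracks SMN protein level. After 72 h culture, ONE-Glo luminescence is control-normalized, log10-transformed and MAD-standardized; Common Seed Analysis deprioritizes seed-driven hits.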

| Sequence | median seed-adjusted z-score |
| --- | --- |
| GGUCAAAGAGUUAUAGAUUTT against MKKS | 1.03 (active) |
| GGAUCUAUAGUGAUUGUCATT against TFRC | 0.019 |
| GAUGCUACUUUAGAAUUAATT against GNPDA2 | -0.422 |
| GAGACUUUCUACAAUACUATT against EIF4A2 | 0 |
| AGAACUCACCUCCUGAUUATT against YY1 | 1.94 (active) |
| GGCACGUUCUGAUCCAGAUTT against ACADM | 0.127 |
| GCACAUGUUUGGAGGAUUUTT against ZNRF2 | 0 |
| GGAAGUAUUAGGGUACAAATT against SOS2 | 0.3 |
| GGAGAGAGCAGUUUCAACATT against HSPB8 | 0.207 |
| GAAGAUUGCUCAGCGAUUATT against PRPF3 | -0.289 |
| GCACCGAGCUUUACAGUGUTT against LARP1 | 0.251 |
| GGCCUUACCAAUCAUCAUUTT against SLC28A2 | -0.076 |
| CGAGGACACCCUUAGCAGUTT against ADRA1B | -0.472 |
| CAUCAUUUCAGACAAGUUUTT against DDO | -0.202 |
| GCAGAGUCACUUUGACAAUTT against CHRNG | 0.221 |
| GCACCUAUCUUGACCUGCUTT against CTSC | 0 |
| GCAUGAACUGAAACCCAAUTT against SMURF1 | -1.4 (active) |
| CAGCAAACCUUUGACCAGATT against U2AF2 | 2.14 (active) |
| UCACUGAUGUACUACCUAUTT against RPUSD4 | -0.0264 |
| GCCUUAAGGUAUUCGUGUATT against EXTL1 | 0 |
| GACCUCACGUUGUCGAAGATT against GTPBP4 | 1.01 (active) |
| GGGAUAAGCUGAUAAAGGATT against NDUFS5 | -1.35 (active) |

| Sequence | median seed-adjusted z-score |
| --- | --- |
| GCUGAUCUAUCACAAACCATT against SERPINA2 | 0.285 |
| GGUGAAUAUUUAUCGUCUATT against CHD1 | -1.03 (active) |
| CAAAUGGGACUGUCAAUUATT against REPS2 | 0.454 |
| CAUUAGAUCUGUGAUUAGATT against MCOLN3 | -0.09 |
| GCGUGUAAAUUCUACUGCATT against RB1 | 0.49 |
| GAACCAAGAUCAUUAUGCATT against DNAJC2 | -0.0357 |
| GGAUGAUUUAGAAUUGUCATT against ATP6V0C | -0.389 |
| CAAGGAGCAAGGUUCGGAATT against KIRREL3 | -0.206 |
| GGAUCUGCAUAGUGACCAATT against PSMB1 | -0.35 |
| CAGGUAUUCUGGUCAAUAUTT against ATL3 | 0.201 |
| GAGCAGUACAGAACAGGAATT against HAAO | 0.214 |
| GUAUCAGCAUUGAUAGAUATT against GPR21 | 0.246 |
| CUACAAGACAGGCAAUCUATT against IFI30 | 0.401 |
| GGAUUAAAGAGAAGAUCUATT against ERH | -1.25 (active) |
| CUAGUUUAAUAAAGAUUCATT against APOE | 0.0321 |
| CGAUCGAGUGGAUGAAGAATT against MMP24 | -1.28 (active) |
| GAUGGGUAAAUGUACAUAUTT against KCNIP4 | -0.401 |
| GUGAUACUGUCAAAGGUCATT against ATF2 | 0.424 |
| CACUAUCAGUUGGAACAGATT against CD36 | -0.000845 |
| CAUUGAAACUGAUAAACCATT against ARCN1 | -1.25 (active) |
| GUCUCGCUGUGAUAGAUCATT against ELN | -0.149 |
| GCAAUGCACUGACGGAUAUTT against EFEMP1 | 0.0157 |

| Sequence | median seed-adjusted z-score |
| --- | --- |
| AGAUCUUCGCAAAUACUGUTT against KRT18 | 0.558 |
| GCAUCACACUCACAUCCCATT against DNASE2 | -1.23 (active) |
| CGUAUAUAGAGUUCUCAGATT against PABPN1 | -0.757 |
| CCUUACCUGGAGUACCCAATT against PMPCA | -0.985 |
| UAAUAAUUCUCACUCCUAATT against FZD5 | -0.129 |
| CAUUAGCAGUUGUCCCGUUTT against P2RY10 | -0.432 |
| GCAAAAUGAUCAUUAAUGATT against EIF3C | 0.56 |
| GGAACAGCGCAGUACGUUUTT against PDPK1 | 0.0807 |
| GCCUUAUUGUUACAUGGUUTT against SLC19A2 | -0.679 |
| GUACCUCGUAAAUCACGAATT against NFAT5 | 0.106 |
| GAACGAGUGAGAGAAUAUATT against TTC9C | -0.571 |
| GGAACAGGCUAUCAGAACATT against TTC8 | 0 |
| GAGCGAAGAUGUCCGAAAATT against MIPEP | -0.169 |
| GCGCGUUGGUACAAUGGAATT against GOT1 | 0.0103 |
| CCUUCUAUCAUGUAAGCUATT against IL1A | 1.12 (active) |
| GCAAUGUGGUCAAGACGGATT against INHBE | 0.172 |
| GGUCAUUAAUUUACAUGAATT against STK17A | 0 |
| CAGUGGAUCAAAUAACGCATT against ADAMTS20 | 1.44 (active) |
| CAGAAUCGCUUCUACAAGATT against SPAG6 | -0.439 |
| CGCCCAACCUUACUACCUUTT against TXNDC14 | -2.39 (active) |
| GCUCUGAGGGAGUAUCGAATT against TROVE2 | 0.399 |
| GAUACGUACUAUGACCGAATT against TGM7 | 0.244 |

| Sequence | median seed-adjusted z-score |
| --- | --- |
| CGACAAUCUAACUUCCGUATT against CYTH3 | 0.196 |
| GGUUGUUGCUGAUAGAGAATT against DPH5 | 0 |
| GCCCAUCGUGCUUAAAGAATT against RASA3 | 0.0056 |
| CUCUAACCGUGGUUCCAGATT against SUPT16H | 1.2 (active) |
| AAACACCGCUGUUCCGUAATT against MED8 | -1.61 (active) |
| GACGUGGAGUUGAUAAAGATT against DSC3 | 0.18 |
| GAAAGUCCAGAUGAGGAUATT against KLF9 | 0.767 |
| GCAGCAUAAUGAAACGUGATT against ARPM1 | -0.0251 |
| CAAACCUAACUAUACAUAATT against ZNF107 | 0.0761 |
| GUAUCAAUCUAGAGCACAATT against MYOZ2 | 0.315 |
| GCAUUGGUAAAAUUGCUAATT against AVIL | -0.127 |
| CAUCCAUGGUUAAGUCAUATT against PTK6 | -0.295 |
| GCAUGCAGCCUUGAAGAUATT against CRYZL1 | 0.0481 |
| GCUACACUCAACUACCUGATT against ADCY5 | -0.123 |
| CCAGCAGCAUGGAAGUUGUTT against HSD3B7 | -0.0819 |
| CGAAUGUCACCAUAUAUAATT against IL1RL1 | -0.286 |
| GUGCUAAAUUUAGCUCAAATT against IL2 | 0.0694 |
| GAGCCGUACUAUGACCUGATT against SSTR2 | -0.162 |
| GGUACCUGCUGAUUCAGAATT against SLC2A5 | -0.429 |
| GGAUGUUGAUGAAGGCAAATT against LDHAL6A | -0.15 |
| GAACUGACAAGCUUAGUAATT against SAP18 | 2.14 (active) |
| CAGCCUUAAUGGACACGAATT against MFGE8 | 0.0367 |

| Sequence | median seed-adjusted z-score |
| --- | --- |
| GGAGAGCUGUGAAAAGUCATT against CCR8 | -0.206 |
| CGACCGUGGUGACAUGAUUTT against LRP3 | -1.05 (active) |
| CGCCUUAUACUUUACCAAATT against MGC16703 | 0.55 |
| GGACUUUGCCUAUGUCUGUTT against TFAP2C | 1.28 (active) |
| GUAUCUAAGAGAUAUGGAATT against ORC5L | -0.126 |
| GCAUUCAUCACUUCGAAAATT against BNC2 | -0.0556 |
| GUAUCGCAUUUCUACAGCATT against SAMHD1 | -1.33 (active) |
| GAAUUGGACAUUUCGGAUATT against NEK10 | -0.0464 |
| GCUAAAUGGAGGAGACUAATT against HHEX | -0.428 |
| CCAGUACCAAAGUUGAUAATT against RB1 | 0.49 |
| GACUGUCUUUGAAAAGAGATT against HESX1 | 0.3 |
| AAUCGCUCAUGGUUUUUAATT against LRFN3 | 0.483 |
| GUCACGUACUCGCUGCUGATT against SMAD6 | -0.167 |
| CAACCCUACCAAUGCUACUTT against PTP4A2 | -1.45 (active) |
| CAGAGGUUGUGACACGAAATT against PAK1 | -0.168 |
| AGAUAGUUCUGGAACUGGATT against HES2 | -0.186 |
| GAGUCACAAUUGAUCCGGATT against TOP2A | -0.187 |
| AGCUUUUGUUGAGAGUUCATT against YY1 | 1.94 (active) |
| CGAUGUAUGACGAGGAAAATT against BTNL3 | 0 |
| GGAUGUCGGCAACACGGAATT against MYBPC3 | 0.304 |
